# ROMK mod: ROMK potassium channel modulators, primary screen, cell-based, thallium flux, MLSMR library | AID 1918, 2009 | 130,000 tested, 2% active | ATP-sensitive inward rectifier potassium channel 1 (Homo sapiens), P48048 | Tet-inducible ROMK, thallium flux fluorescence; actives lie on both sides | B-score at 10 µM;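 active = signal ratio slope over the read window, or its plate-corrected B-score, at least 3 SD from the plate mean, either direction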;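 note: B-score of the F/F0 ratio slope over 7 to 12 s after thallium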
# Target sequence (P48048 whole entry, looked up): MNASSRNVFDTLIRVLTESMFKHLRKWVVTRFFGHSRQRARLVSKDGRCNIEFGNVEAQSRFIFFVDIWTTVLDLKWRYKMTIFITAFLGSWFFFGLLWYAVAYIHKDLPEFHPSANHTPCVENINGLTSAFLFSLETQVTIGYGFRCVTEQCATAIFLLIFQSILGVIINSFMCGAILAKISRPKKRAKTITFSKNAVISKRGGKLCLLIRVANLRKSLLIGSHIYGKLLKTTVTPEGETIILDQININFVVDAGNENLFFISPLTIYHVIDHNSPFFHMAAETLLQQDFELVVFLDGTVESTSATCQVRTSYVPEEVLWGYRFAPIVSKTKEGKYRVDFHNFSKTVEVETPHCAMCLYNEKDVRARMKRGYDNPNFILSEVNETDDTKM
# Cl transport mod: KCC2 cotransporter modulators, thallium flux, primary screen, cell-based, HEK293 KCC2, FluoZin-2 fluorescence, MLSMR; KCC2 cells, thallium flux FluoZin-2 fluorescence; Solute carrier family 12 member 5 (Homo sapiens), Q9H2X9; B-score of Tl+ flux slope (higher = more flux/activation; lower = inhibition) at 10 µM; 190,000 tested, 2.2% active;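 active = thallium flux slope and its plate-corrected score both differing from the plate sample mean at a set confidence after two filtering rounds, in either direction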;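 note: slope of fluorescence scaled to starting intensity during 10 to 20 s after thallium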
# Lmaj promast: Leishmania major promastigote growth inhibition, primary screen; Leishmania major promastigotes, resazurin fluorescence viability; inhibition, % at 10 µM; 200,000 tested, 9% active; AID 1063, 2008; in the data active = inhibition above about 50%;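 note: promastigotes grown with compound for 44 hours at 28 °C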
# INS promoter inh: inhibitors of insulin promoter-driven GFP, primary screen, imaging, TRM-6 cells (human fetal islet line), eGFP reporter, cell count. reporter expression induced with tamoxifen. 130,000 tested, 0.9% active. inhibition, % at 2 µM;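 active = inhibition above the mean plus 3 SD, with well images judged a real hit on visual review, cut at about 60% in these data, passing the limit was not always enough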
# Ins promoter up: insulin promoter activators in MIN6 cells, imaging, high-content screening, mouse beta cells. 190,000 tested, 0.3% active. MIN6 insulin promoter-GFP reporter; active compounds read high. z-score at 5 µM;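 active = z-score above 3 at 5 µM with at least 500 cells counted in the well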
# WT yeast gro inh: growth inhibition of WT strain, primary screen, mitochondrial fusion inhibitor project, WT and mutant strains, chemical genetic; mitochondrial fusion phenotypic screen; inhibition, % at 10 µM; 190,000 tested, 2.1% active; in the data active = inhibition above about 58%; tested in S. cerevisiae
# An asterisk follows results filed as active; i = inactive; / = not tested or not shown. In the library only some 12% were active in any assay of this set; here they are far more common.
SMILES,ROMK mod,Cl transport mod,Lmaj promast,INS promoter inh,Ins promoter up,WT yeast gro inh
CCn1c(CNC(=O)COc2ccc(C(C)C)cc2)nnc1SCC(=O)Nc1ccc(F)cc1,/,-2.26,7.9,-21.4,/,/
CCOC(=O)c1sc(=S)n(-c2cccc(C(F)(F)F)c2)c1SC,/,-0.906,-9.7,23.3,/,20.8
Cc1cc(C)cc(OCCCOc2cccc3cccnc23)c1,/,-0.296,81.5*,/,0.37,66.2*
CCc1cccc(CC)c1NC(=S)NCc1ccc2c(c1)OCO2,0.532,-0.97,59.5*,26.3,0.08,19.2
CC(C)(C)c1ccccc1OCCOCCNCc1ccccc1,/,-0.404,96.5*,-69.2,1.69,45.0
CCCCCCOc1ccc(N2C(=O)CC(N3CCN(C(=O)c4ccco4)CC3)C2=O)cc1 (stereo not drawn),-0.847,0.4,-5.3,i,0.58,27.9
CCCNc1ncccc1C(N)=O,-0.372,-0.213,17.8,60.6*,-0.5,-9.8
Cc1nc2c([nH]c3ccc(Br)cc32)s1,0.586,0.841,4.0,95.0*,0.37,25.6
CC1Cc2ccccc2N1S(=O)(=O)c1cccc(C(=O)N2CCN(c3ncccn3)CC2)c1 (stereo not drawn),-0.334,-0.938,77.4*,22.2,/,19.4
N#Cc1nc(N2CCOCC2)nc(N2CCOCC2)n1,-1.09,0.0504,0.1,/,3.26*,-15.8
Nc1ccc(Cc2ccc(N)c(O)c2)cc1O,-1.63,0.58,98.9*,-38.9,0.29,4.3
Cc1cccc(NC(=O)CCc2ccc(C)o2)c1,0.0178,/,2.5,-7.1,1.78,6.8
CC(C)C(=O)NC(c1ccccc1Cl)c1c(O)ccc2ccccc12 (stereo not drawn),/,0.0074,99.1*,-3.5,-0.04,5.0
O=C(CN1CCN(c2ccccc2)CC1)Nc1ccccc1Cl,0.00283,0.279,7.8,-10.5,0.38,8.5
Cn1cnnc1SCC(=O)c1c(N)n(Cc2ccccc2)c(=O)n(C)c1=O,0.126,-0.434,-1.5,/,-0.59,4.0
Cc1ccc(-c2cc(C(=O)N/N=C/C(Br)=C/c3ccccc3)n[nH]2)o1,-0.237,-0.133,33.6,/,0.23,60.7*
Cc1cc2cc(C#N)c(N3CCN(S(C)(=O)=O)CC3)nc2cc1C,-1.32,-0.807,10.8,/,-0.22,-7.2
CCN(CC)c1ccc(N=Cc2ccc(N(CC)CC)cc2O)cc1,/,/,99.8*,42.9,2.88,27.3
CC(=O)c1cccc(NC(=O)CN2C(=O)C3C4C=CC(C4)C3C2=O)c1 (stereo not drawn),-0.812,/,-5.0,13.3,1.53,-4.7
COc1ccc2c(c1)CCc1c(C(=O)N3CC4(C)CC3CC(C)(C)C4)noc1-2 (stereo not drawn),/,0.39,30.4,-70.0,0.21,73.2*
Cc1ccc(Cn2cc(S(=O)(=O)c3ccc(C(C)C)cc3)c(=O)c3cc4c(cc32)OCO4)cc1,/,-0.017,65.2*,/,0.39,-4.5
CCCCCCOC(=O)CCn1[nH]c(=O)c2ccccc2c1=O,1.61,0.186,-6.5,7.4,-0.06,-6.8
COc1cccc(N=Nc2c(N)[nH]n3c(=O)cc(-c4ccccc4)nc23)c1,0.788,1.6,92.5*,/,0.18,9.4
CCOC(=O)C1(Cc2cccc(OC)c2)CCN(Cc2cccc(O)c2)CC1,-0.395,0.602,22.0,/,-0.36,-1.6
COc1ccc(S(=O)(=O)Nc2ccccc2-c2nnn(CC(=O)Nc3ccccc3OC)n2)cc1,-0.583,-0.229,98.4*,3.7,-0.98,-0.2
SMILES,ROMK mod,Cl transport mod,Lmaj promast,INS promoter inh,Ins promoter up,WT yeast gro inh
COc1ccc([N+](=O)[O-])cc1NC(=O)C(C)N(C)Cc1ccc(Br)cc1 (stereo not drawn),-0.958,-0.524,56.6*,-46.4,-1.46,19.0
Cc1ccc(S(=O)(=O)CCC(=O)OCC(=O)Nc2cc(C)on2)cc1,-0.00732,-0.0413,1.9,/,/,11.2
Nc1nc2n(n1)C(c1cccc(Br)c1)CC(c1ccc(F)cc1)N2 (stereo not drawn),/,0.83,92.8*,/,0.05,-4.7
Fc1ccc(C(c2nnnn2Cc2cccs2)N2CCN(C3CCCCC3)CC2)cc1 (stereo not drawn),-5.75*,0.291,26.4,/,-0.9,1.0
COC(=O)CSc1nnc(CNC(=O)c2ccccc2F)n1-c1ccc(F)cc1,-0.248,0.878,-8.1,33.3,0.31,-10.1
CC1CN(C(=O)c2ccccc2)C(=Nc2cccc(S(=O)(=O)N(C)C)c2)S1 (stereo not drawn),/,-0.598,82.8*,/,-0.73,-4.8
Brc1ccc(C2C3=C(Nc4ncnn42)c2ccccc2OC3c2ccncc2)cc1 (stereo not drawn),1.64,0.373,74.9*,-41.7,-0.37,10.3
CC(C)(C)c1ccc(OCCCNCc2ccccc2)cc1,-0.905,-2.05,99.5*,13.3,0.61,87.0*
Cn1c(CN2CCCCC2)nc2cc(NC(=O)c3cccs3)ccc21,/,1.2,13.0,0.0,0.52,17.9
COc1nc(OCC#N)nc(N2CCCCC2)n1,0.0799,-0.397,-1.0,6.7,-0.75,-8.0
COc1ccc(Cl)cc1N(CC(=O)NCC(C)C)S(=O)(=O)c1ccc(C)c([N+](=O)[O-])c1,1.96,-0.482,8.7,/,0.3,-2.6
O=C(CN1CCN(S(=O)(=O)c2ccc(Br)cc2)CC1)N/N=C/c1ccco1,/,-0.11,1.9,3.0,0.09,-11.8
O=C(CSc1n[nH]c(-c2cccs2)n1)NCc1ccc2c(c1)OCO2,/,0.622,-2.8,-386.7,/,6.7
CCOC(=O)N1CCN(CCC(=O)Nc2ccccc2OC)CC1,/,2.1,-2.9,-30.8,/,10.0
COC(=O)c1ccc(CN2CCC(CO)(Cc3ccccc3Cl)CC2)cc1,/,0.676,97.5*,-13.3,0.12,0.8
S=C(NCC1CCCO1)Nc1ccccc1Cl (stereo not drawn),/,0.293,64.5*,-27.0,0.2,1.7
O=C(O)c1ccc(-c2nc(-c3ccccc3)cs2)cc1,-0.917,-1.89,-5.3,-18.2,0.1,-16.7
COc1cccc(N=CC2=C(O)CC(C)(C)CC2=O)c1,-1.19,-0.0896,-2.4,-14.3,0.66,0.3
Cc1ccc(C)c(NC(=O)c2ccccc2O)c1,-1.85,-0.931,16.2,/,-0.32,48.6
CNc1ncc(C(=O)c2ccc(Cl)c(Cl)c2)s1,/,-0.811,3.5,18.0,/,19.1
COc1ccc(NS(=O)(=O)c2cccc(NC(=O)CCC(=O)c3ccc(Cl)cc3)c2)cc1,/,0.476,79.5*,/,-1.3,-16.9
COc1cc(-c2nc(N)n[nH]2)cc(OC)c1OC,-0.175,/,0.5,16.1,-0.62,13.6
CCCC(=O)c1c[nH]c(C(=O)NCCc2ccccn2)c1,/,0.0169,-4.2,-39.1,0.54,-17.1
O=C(NCCCn1ccnc1)c1cn(Cc2ccc(F)cc2)nn1,/,0.195,-7.6,/,-0.88,-3.0
O=C(CN1C(=O)C2C3C=CC(C3)C2C1=O)Nc1cccc(S(=O)(=O)N2CCCC2)c1 (stereo not drawn),-0.144,-0.0058,-0.9,100.0*,0.33,3.9
CCCCn1c(SCC(=O)N2CCCC2)nnc1-c1ccccc1,0.666,1.39,-5.4,-36.2,/,11.8
CCOC(=O)N1CCC(NC(=O)Cn2ncc3c4ccccc4n(C)c3c2=O)CC1,/,-2.59*,1.2,58.6,/,-12.6
CCCc1n[nH]c2c1C(=O)C(C(=O)OC)C(C)(C)C2 (stereo not drawn),-0.144,0.816,-7.3,30.4,3.65*,-2.6
